# Bioassay records: PubChem BioAssay, National Center for Advancing Translational Sciences (NCATS)
# Rows were chosen to be rich in hits. Some 0.27% of all compounds tested hit in one or more screens of this group.
# TRPV1 PAM: potentiators of human vanilloid receptor 1 (TRPV1) | Q8NER1 | TRPV1-expressing cells, Fluo-8 calcium influx, capsaicin EC20 potentiation | potentiation, % at 8.33 µM | hit rate 0.02% among 320,000 | AID 540277; in the data active = potentiation above about 80%; inconclusive = between about 30% and that limit; also: 0% is about no effect
# Target sequence (Q8NER1 whole entry, looked up): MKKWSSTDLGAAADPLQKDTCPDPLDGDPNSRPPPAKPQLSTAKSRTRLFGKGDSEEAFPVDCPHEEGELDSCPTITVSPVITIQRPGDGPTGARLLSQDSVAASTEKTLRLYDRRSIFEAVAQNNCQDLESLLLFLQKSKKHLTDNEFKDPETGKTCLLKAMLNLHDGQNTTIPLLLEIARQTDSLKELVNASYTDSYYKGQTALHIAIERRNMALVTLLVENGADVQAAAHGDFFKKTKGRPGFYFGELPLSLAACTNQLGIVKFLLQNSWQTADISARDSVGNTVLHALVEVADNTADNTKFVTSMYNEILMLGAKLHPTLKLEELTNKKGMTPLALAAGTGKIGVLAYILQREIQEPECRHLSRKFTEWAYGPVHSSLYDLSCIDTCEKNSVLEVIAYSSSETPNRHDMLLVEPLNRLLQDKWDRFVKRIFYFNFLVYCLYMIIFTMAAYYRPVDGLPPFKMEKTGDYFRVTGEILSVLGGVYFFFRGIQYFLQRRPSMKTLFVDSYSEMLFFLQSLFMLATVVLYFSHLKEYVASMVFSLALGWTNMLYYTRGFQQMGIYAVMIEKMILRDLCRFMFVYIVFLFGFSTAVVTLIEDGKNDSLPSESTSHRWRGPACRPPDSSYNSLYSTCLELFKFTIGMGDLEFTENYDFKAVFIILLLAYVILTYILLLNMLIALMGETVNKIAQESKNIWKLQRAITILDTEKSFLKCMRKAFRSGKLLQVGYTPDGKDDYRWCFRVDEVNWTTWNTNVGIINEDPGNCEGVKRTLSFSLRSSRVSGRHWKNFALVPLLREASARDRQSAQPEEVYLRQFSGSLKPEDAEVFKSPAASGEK
#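 Fluo-8 calcium influx in TRPV1-expressing cells, kinetic read (ex 480/em 520 nm). Compound added and read 3 min for agonist activity, followed by capsaicin at EC20 final and 2 min further read for enhancement.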
# TRPML1 ag: agonists of human TRPML1 channel; activation, % (no concentration beside the values); hit rate 0.12% among 410,000; Q9GZU1; TRPML1-expressing cells, Ca2+ dye fluorescence, FDSS; AID 624414; in the data active = activation above about 50%; inconclusive = mostly about 30% to 49%; also: 0% is about no effect
#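 Tetracycline-induced TRPML1-DL cells are seeded and incubated overnight before loading with a no-wash Ca2+ dye and quencher. Agonist activity is taken from the 110 s fluorescence read following compound pin-transfer on an FDSS, before EC80 54-4 challenge.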
# TRPML1 blocker: human mucolipin-1 channel inhibition | TRPML1-inducible cells, Ca2+ dye fluorescence, FDSS; hits give low values; inhibition of EC80 agonist-evoked calcium signal | hit rate 0.02% among 390,000 | activity change, negative = inhibition, % (test concentration not listed) | Q9GZU1; in the data active = activity change below about -50%; inconclusive = between about -30% and that limit;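 also: stimulus is agonist 54-4 at its EC80 concentration; % is scaled to controls: 0 for no effect and ±100 for the full control effect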
#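 Tet-induced TRPML1-DL cells loaded with Ca8 no-wash calcium dye were read kinetically on FDSS. Compound addition was followed by EC80 agonist 54-4 (4 uM final); inhibition was read over 110 s.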
# TRPV1 agonist: agonists of human vanilloid receptor 1 (TRPV1); TRPV1-expressing cells, Fluo-8 calcium influx, agonist mode; hit rate 0.19% among 320,000; activation, % at 8.33 µM; AID 540275; in the data active = activation above about 80%; inconclusive = between about 30% and that limit; also: 0% is about no effect
#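 TRPV1-expressing cells were cultured overnight at 35.5C and loaded with Fluo-8 calcium dye for 40 to 90 min at room temperature. After a 10 s baseline, compound was added and calcium influx was read kinetically for 3 min (ex 480/em 520 nm).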
# An asterisk follows results filed as active; ? = inconclusive; / = no result shown.
SMILES,TRPV1 PAM,TRPML1 ag,TRPML1 blocker,TRPV1 agonist
Cc1ccc(C2CCN(C(=O)c3cnn(-c4cccc(Cl)c4)c3C3CCN(C(=O)OC(C)(C)C)CC3)C2)cc1 (centres undefined),/,59*,-1,/
CCc1ccc(-c2nc(SCC(=O)NCC3CCCO3)c(-c3ccc(F)cc3)[nH]2)cc1 (centres undefined),/,2,22,/
Cc1ccc(N2CCN(C(=O)N3CCOCC3)CC2)cc1C,-2,0,15,13
Cc1[nH]c2ccccc2c1C(=O)C(=O)NC1CC(=O)N(c2ccccc2)C1 (centres undefined),/,-1,-2,/
COc1cccc(CN(Cc2ccco2)C(c2ccc(F)cc2)c2nnnn2C(C)(C)C)c1 (centres undefined),1,106*,-4,1
O=C(Nc1cccc(-n2cnnn2)c1)c1cc(Cl)nc(Cl)c1,-23,0,31,?
CC[N+](C)(C)c1ccc(/C=C/c2ccncc2)cc1,/,7,/,/
CCOC(=O)[C@H]1[C@H]2COc3ccc(C)cc3[C@@H]2N2C(=O)c3cc(F)c(F)cc3NC(=O)[C@@]12C,5,2,23,81*
O=C1N/C(=N\S(=O)(=O)c2ccccc2)S/C1=C\c1cc([N+](=O)[O-])ccc1O,-1,51*,2,29
CC(C)(C)n1nnnc1C(c1ccccc1)N1CCN(c2c(Cl)cncc2Cl)CC1 (centres undefined),/,52*,/,/
CC(C)CC1Nc2ncnc(N3CCCCC3)c2N(Cc2ccc(Br)cc2)C1=O (centres undefined),1,1,13,82*
Cc1ccc(Cl)cc1N1CCN(C(=O)CN2C(=O)COc3ccc(S(=O)(=O)N4CCCCCC4)cc32)CC1,/,1,23,/
COc1cc2nc(NCCC(C)C)n3nc(-c4ccccc4)nc3c2cc1OC,/,-1,11,/
COc1cccc(NC(=O)Nc2ccc(C(C)(C)C)cc2)c1,-3,-1,4,82*
COC(=O)c1[nH]c2ccc(C)cc2c1NC(=O)CN1CCCC(C)(C)C1,-12,0,33,89*
CCN(CC)c1ccc(NC(=O)c2cc3ccccc3o2)c(C)c1,-17,1,-5,83*
Cc1c(C(=O)Nc2cccnc2)oc2ccc(Br)cc12,9,1,-6,91*
Cc1cc2c(NC(=O)Nc3ccc(C(F)(F)F)cc3)cccc2nn1,-3,0,19,82*
CSc1ncc(Cl)c(C(=O)Nc2c(C(=O)c3ccc(Cl)cc3)oc3ccccc23)n1,/,0,2,/
COc1cc(/C=C/C(=O)Nc2ccc3[nH]c(=O)[nH]c3c2)cc(OC)c1OC,-1,0,-5,-14
CC(=O)c1ccc(NC(=O)N2CCN(c3ccc(C)cc3)C(C)C2)cc1 (centres undefined),2,0,18,84*
CCCNC(=O)Cn1c(=O)/c(=C\c2ccc(-c3ccc([N+](=O)[O-])cc3)o2)s/c1=C\C(=O)C(C)(C)C,18,127*,-13,?
O=c1c2[nH]c3ccccc3c2ncn1CCC1=CCCCC1,6,0,-10,1
Cc1ccc(S(=O)(=O)N(CC(=O)N2CCOCC2)c2ccccc2F)cc1,-15,-1,20,19
Cc1cc2nc3c(=O)n(C4CCCCC4)c(=O)[nH]c3nc2cc1N,-19,87*,-30,?
SMILES,TRPV1 PAM,TRPML1 ag,TRPML1 blocker,TRPV1 agonist
O=C(Nc1cccc(S(=O)(=O)N2CCCCC2)c1)c1ccc2ncsc2c1,-16,1,37,85*
O=C1CC(c2ccccc2)CC(O)=C1C=NCCc1ccccc1 (centres undefined),84*,-1,7,9
CS(=O)(=O)N1CCc2cc(C(=O)Nc3ccc(Cl)cc3)ccc21,-9,0,-17,84*
CCOC(=O)N1CCN(c2ccc(Cl)cc2)CC1,-15,3,-21,?
CC(C)(C)c1ccc(NC(=S)NCc2cccnc2)cc1,-31,2,-13,86*
Cc1ccc(-n2ncc(C(=O)N3CCN(Cc4ccccc4)CC3)c2C2CCN(C(=O)OC(C)(C)C)CC2)cc1,/,1,-3,/
CCCC(=O)N(c1ccc2oc3c(c2c1)CCCC3)S(=O)(=O)c1ccc(CC)cc1,/,64*,-25,/
CCCCN(CC)Cc1ccc(CNS(=O)(=O)c2cc3c(cc2Cl)NC(=O)CO3)o1,/,2,-13,/
NC(=O)c1cc2ccccc2oc1=NCc1ccccc1,-25,0,-2,28
